# This is a sample that favours compounds with a hit; in the whole collection about 3.7% have one here.
# RE007 growth inh: qHTS Assay for Inhibitors of the HIV-1 protein Vpr. S. pombe RE007 Vpr strain, BacTiter-Glo ATP luminescence, 24 h. Potency, µM (doses to about 92.2 µM), without a hit: at the highest dose activity change, negative = less growth, actives largely listed as inhibitors. 360,000 compounds, 0.21% hits; active = well fitted falling curve with a large enough effect; inconclusive = small, poorly fitted or top-dose-only effect; inactive = no such curve, though single readings can be large or run the other way; note: nearly all actives have a fitted effect of over 50% in size
#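 Fission yeast RE007 carrying one integrated HIV-1 vpr copy, seeded at OD 0.01 in PMG+AL medium with 23 nL pinned compound. Grown 24 h at 30 degrees; viability read by BacTiter-Glo luminescence after 5 min.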
# FMDV antiviral: High Throughput Screening for Foot and Mouth Disease Virus Antivirals; FMDV antiviral cell-based qHTS; Potency, µM (titrated, usually from 57.9 µM), inactives show top-dose activity change, negative = inhibition, hits mostly inhibitors; 410,000 compounds, 1.2% hits; AID 1159524, 2015; calls by dose curve; tested in HEK293T cells; note: read-out not given here; nearly all actives have a fitted effect of over 45% in size
# TbPYK inhibitor: qHTS of Trypanosoma Brucei Inhibitors; pyruvate kinase (Trypanosoma brucei), Q57TT1; TbPYK enzyme, Kinase-Glo Plus ATP luminescence, 45 min; Potency, µM (titrated, usually from 76.8 µM), for inactives: at the top dose activity, negative = inhibition, actives largely listed as inhibitors; 410,000 compounds, 0.12% hits; note: nearly all actives have a fitted effect of over 50% in size
#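 T. brucei PYK with substrate was exposed to pin-transferred compounds across a concentration series, then started with 130 uM ADP (final). After 45 min at room temperature, Kinase-Glo Plus luminescence was read, normalized and curve-fitted.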
# Sm TGR inh: qHTS Assay for the Inhibitors of Schistosoma Mansoni Peroxiredoxins; Schistosoma mansoni thioredoxin glutathione reductase (TGR), Q962Y6; purified TGR, DTNB reduction, TNB absorbance 405 nm; Potency, µM (top dose mostly 114 µM), for inactives: at the highest dose activity change, negative = inhibition, hits mostly inhibitors; 360,000 compounds, 3% hits; AID 485364, 2010; note: nearly all actives have a fitted effect of over 60% in size
#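 First, TGR (20 nM dispensed) and NADPH were mixed with compound. Second, a 15 min room-temperature incubation followed. Third, further NADPH and then DTNB were added to start the reaction. Finally, TNB absorbance was monitored kinetically.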
# Starred values were filed as active, the others as inactive; ? = inconclusive; / = no result shown; [ ] = another dose, or the depositor's remark. Unless noted, calls come from the whole dose curve; as a rule, active = well fitted curve in the direction sought with a large enough effect; inconclusive = small, poorly fitted or top-dose-only effect, or another doubt; inactive = no such curve, though single readings can be large; an effect the other way counts as inactive or inconclusive. % is set by controls: 0 for no effect and ±100 for the full control effect; potency is the fitted concentration of half-maximal effect.
SMILES,RE007 growth inh,FMDV antiviral,TbPYK inhibitor,Sm TGR inh
O=C(c1ccco1)[C@@H]1[C@@H]2C(=O)N(c3ccc(Br)cc3)C(=O)[C@@H]2C2c3ccccc3C=CN21 (some centres undefined),-23%,3%,-5%,18µM*
O=C(NC(=S)Nc1ccccc1Br)C1CCCCC1,-28%,14%,-2%,/
COc1cc(/C=N/N2C(C)CCCC2C)cc(Br)c1O (centres undefined),-12%,-1%,1%,-7%
Nc1ncnc(Sc2ncccn2)c1[N+](=O)[O-],-19%,32µM*,-5%,2.5µM*
COc1ccccc1N1CCN(/N=C/C=C\c2ccccc2[N+](=O)[O-])CC1,4%,-6%,8%,10%
COc1cc(OC)c(OC)cc1CN1CCN(c2ccc(F)cc2)CC1,-3%,-20%,24%,3%
CC12CC3(C)CC(C)(C1)CC(NC(=O)N1CCCC1)(C2)C3,3.5µM*,?,1%,2%
Cc1ccc(CN2CCN(Cc3ccncc3)CC2CCO)o1 (centres undefined),-19%,-20%,1%,20µM*
CCCC(=O)N(Cc1cc(=O)[nH]c2ccccc12)c1cccc(C)c1,9%,-18%,-5%,0%
CCOc1ccc(CNC(=O)Cn2nc(C)c3nn(-c4ccc(Cl)cc4)c(C)c3c2=O)cc1OC,/,-21%,-11%,2%
Cc1ccc(Cl)cc1N1CCN(C(=O)CCC(=O)Nc2ccc3nc(N4CCC(C)CC4)cc(C)c3c2)CC1,/,4%,-5%,2%
CCN(CC)CCCNC(=O)c1ccc2c(c1)NC(=O)C(CS(=O)(=O)Cc1cccc(Br)c1)N2 (centres undefined),/,18%,1%,-16%
C[n+]1cc2c3c(ccc2c2ccc4cc5c(cc4c21)OCO5)OCO3,/,25µM*,-15%,/
CCn1c(C(=O)N2CCC(C(=O)NCc3ccc4c(c3)OCO4)CC2)cc2sccc21,16%,32µM*,-18%,-11%
Fc1ccc(NCc2n[nH]c(=S)n2Cc2ccccc2)cc1,11%,-14%,7.1µM*,2%
C[n+]1cccc2c(Br)ccc([O-])c21,-20%,-20%,-10%,45µM*
CN[C@H](C)Cc1ccccc1,/,/,-10%[157 µM],/
CCN(CC)CCCCC1CCN(CC(=O)N2c3ccccc3C(=O)Nc3cccnc32)CC1,/,-20%,/,/
CCC(=O)N1CCN(c2ccc(NC(=O)c3ccco3)cc2Cl)CC1,9%,20%,-5%,1%
CCOc1ccccc1N1C(=O)CC(N(O)c2ccccc2)C1=O (centres undefined),-2%,-10%,-16%,?
Cc1oc(-c2ccc(Cl)cc2)nc1CS(=O)CC(=O)N1CCC2(CC1)OCCO2 (centres undefined),-11%,-10%,-3%,20µM*
COc1ccc(Cl)cc1NC(=S)NCc1ccccn1,-20%,13%,-19%,1%
Oc1ccc(NCc2cccs2)cc1,-15%,27%,?,50µM*
Cc1sc2ncnc(SCc3ccco3)c2c1C,-12%,?,2%,-23%
Cc1ccc(-n2nnnc2SCC(=O)N2CC(=O)Nc3ccccc32)cc1,-11%,?,-4%,45µM*
SMILES,RE007 growth inh,FMDV antiviral,TbPYK inhibitor,Sm TGR inh
Cc1cc(C)c2nc(N(Cc3cccnc3)C(=O)CCOc3ccccc3)sc2c1,/,-10%,-7%[15.4 µM],44%
CCOC(=O)c1c(-n2cnnn2)sc2c1CCCC2,5%,-28%,2%,0%
O=C1C(=O)c2ccccc2C([O-])=C1[n+]1ccccc1,7%,22µM*,-2%,9%
Oc1cccc(C(Nc2nccs2)c2ccc3cccnc3c2O)c1 (centres undefined),-21%,-10%,-5%,18µM*
CC1(C)CC(=O)C(CC2=C(O)CC(C)(C)CC2=O)=C(O)C1,-17%,?,-26%,2.8µM*
CCOC(=O)CC(=O)CSc1nc2ccccc2c(=O)n1CCc1ccccc1,/,2%,2%,-3%
Cc1ccc(S(=O)(=O)Cc2ccc(C(=O)O)o2)cc1,-22%,-5%,5%,22µM*
O=C1c2ccccc2C(=O)N1CCc1nc2ccccc2c(=O)n1Cc1ccco1,-10%,28µM*,-13%,35µM*
COc1cc(-c2cc(OC)c3c(C)oc(C)c3c(=O)c2)ccc1O,-6%,-10%,-6%,-15%
COC(=O)C1=C(C)N(CCc2ccccc2)C(=O)/C1=C\c1ccco1,-14%,-16%,0%,45µM*
CN(C)S(=O)(=O)c1cc(NC(=O)CSc2ncc(C(F)(F)F)cc2Cl)ccc1Cl,-18%,28µM*,3%,-1%
CCCn1c(=O)c2sccc2n2c(CCCC(=O)NC3CCC(C)CC3)nnc12 (centres undefined),/,2%,2%,12%
CCc1nnc(NC(=O)c2nc(Cl)ccc2Cl)s1,-7%,-12%,-1%,-6%
Cc1cccc(C(=O)NC(=S)NCc2cccnc2)c1,-10%,-14%,1%,-30%
COc1ccc2[nH]cc(C(=O)CN(C)C)c2c1,-3%,-17%,4%,/
COc1ccccc1C1CCN(C(=O)c2cnn(-c3ccccc3)c2C)CC1,1%,40µM*,5%,-2%
O=C(CSc1nc(-c2ccc(F)cc2)[nH]c1-c1ccc(F)cc1)Nc1ccc2c(c1)OCO2,/,?,5%,5%
COc1ccc(NS(=O)(=O)c2c(F)cc(F)c(Cl)c2F)cc1S(=O)(=O)N1CCCCC1,0%,16%,-17%,0%
CC(=O)N1/C(=C/c2ccc(N(C)C)cc2)C(=O)c2ccccc21,4%,20µM*,-9%,28µM*
COc1cccc(Cn2c(=O)c(-c3cccs3)nc3cnc(N4CCNCC4)nc32)c1,/,13%,/,/
COc1cc(=O)n2c(c1C(=O)NC(C)c1ccco1)CCN(Cc1ccc3nsnc3c1)CC2 (centres undefined),/,0%,/,/
O=C(O)c1ccc(Cn2cnc3cccnc32)cc1,4%,-12%,?,50µM*
CCOC(=O)C1=CC[C@@H](c2cccc(C)c2)N(S(=O)(=O)c2ccc(C)cc2)[C@H]1C(=O)OCC,14%,-16%,-3%,4%

# Screening results: PubChem BioAssay, National Center for Advancing Translational Sciences (NCATS)
